Assay in all cases: DAPPL (digital affinity profiling via proximity ligation, sequencing); 10 mM Tris-HCl pH 7.5, 50 mM NaCl, 1 mM DTT, 4% glycerol, room temperature, 30 min; GST-TFs on glutathione beads, 16-mer random dsDNA library, 0.1% formaldehyde crosslink after washing; high values mean tight binding
One assay deals with T1, FEV (Homo sapiens, UniProt Q99581 1-238).
T1 sequence: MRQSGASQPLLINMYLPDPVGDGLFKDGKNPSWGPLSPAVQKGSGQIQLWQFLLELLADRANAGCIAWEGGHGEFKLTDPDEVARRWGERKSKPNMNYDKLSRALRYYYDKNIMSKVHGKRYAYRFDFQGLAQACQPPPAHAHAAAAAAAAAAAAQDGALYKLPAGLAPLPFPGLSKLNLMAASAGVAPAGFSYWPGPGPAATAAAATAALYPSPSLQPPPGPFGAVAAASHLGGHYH
The following applies: protein: recombinant; tags: N-terminal GST; dsDNA, one strand shown. The method, boiled down:
(§1)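 Yeast served to express human transcription factors as GST fusions, which were then captured on glutathione beads and labelled with DNA barcodes. Pooled with a tag-only sample, they were incubated with 200 nmole of a 16-mer random double-stranded DNA library for 30 min at room temperature in Tris/NaCl/DTT/glycerol buffer, washed, crosslinked with 0.1% formaldehyde, ligated by proximity, amplified by PCR and sequenced. Dividing each hexamer's read frequency for a factor by its frequency for the tag-only sample gives the binding signal.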

The target in the next assay is ETV5 (Homo sapiens, UniProt P41161 1-510). The following applies: protein: recombinant; tags: N-terminal GST; dsDNA, one strand shown. The method, boiled down: as §1
In another assay the target is HSF1 (Homo sapiens, UniProt Q00613 1-529). The following applies: protein: recombinant; tags: N-terminal GST; chain copies: 3; dsDNA, one strand shown. The method, boiled down: as §1
The target in another assay is T2, SPIC (Homo sapiens, UniProt Q8N5J4 1-248).
T2 sequence: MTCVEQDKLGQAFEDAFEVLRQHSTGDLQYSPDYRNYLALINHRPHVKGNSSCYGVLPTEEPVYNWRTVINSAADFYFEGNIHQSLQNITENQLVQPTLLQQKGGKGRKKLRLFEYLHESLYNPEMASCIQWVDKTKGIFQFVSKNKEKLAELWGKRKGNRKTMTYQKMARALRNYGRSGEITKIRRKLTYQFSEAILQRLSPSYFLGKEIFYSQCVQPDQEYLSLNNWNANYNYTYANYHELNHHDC
The following applies: protein: recombinant; tags: N-terminal GST; dsDNA, one strand shown. A digest of the protocol:
as §1

The target in a further assay is ELF4 (Homo sapiens, UniProt Q99607 1-663). The following applies: protein: recombinant; tags: N-terminal GST; dsDNA, one strand shown. A digest of the protocol: as §1
Another assay addresses T3, ELK4 (Homo sapiens, UniProt P28324-2 1-405).
T3 sequence: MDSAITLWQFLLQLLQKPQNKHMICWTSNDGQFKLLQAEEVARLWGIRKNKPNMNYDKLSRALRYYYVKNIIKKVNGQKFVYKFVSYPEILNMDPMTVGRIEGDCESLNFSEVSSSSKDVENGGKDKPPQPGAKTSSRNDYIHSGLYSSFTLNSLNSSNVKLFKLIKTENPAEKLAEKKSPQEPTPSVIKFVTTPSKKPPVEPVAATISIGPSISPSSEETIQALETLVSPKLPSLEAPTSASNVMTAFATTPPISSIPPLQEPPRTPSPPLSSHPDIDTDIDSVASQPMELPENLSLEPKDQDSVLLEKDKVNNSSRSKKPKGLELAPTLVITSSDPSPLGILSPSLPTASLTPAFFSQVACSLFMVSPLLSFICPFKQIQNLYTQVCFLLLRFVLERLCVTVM
The following applies: protein: recombinant; tags: N-terminal GST; dsDNA, one strand shown. The method, boiled down:
as §1

For a further assay, the target named is T4, ETV2 (Homo sapiens, UniProt O00321 1-342).
T4 sequence: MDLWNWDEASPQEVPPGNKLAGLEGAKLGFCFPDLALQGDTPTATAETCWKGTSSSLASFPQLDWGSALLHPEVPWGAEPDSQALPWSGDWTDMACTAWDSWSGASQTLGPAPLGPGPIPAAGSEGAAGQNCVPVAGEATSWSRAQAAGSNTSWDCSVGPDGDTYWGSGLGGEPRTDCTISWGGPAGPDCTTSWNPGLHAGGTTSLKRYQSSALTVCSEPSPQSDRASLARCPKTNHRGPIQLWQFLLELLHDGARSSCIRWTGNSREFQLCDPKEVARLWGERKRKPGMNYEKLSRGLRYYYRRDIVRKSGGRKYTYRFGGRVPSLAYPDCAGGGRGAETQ
The following applies: protein: recombinant; tags: N-terminal GST; dsDNA, one strand shown. A digest of the protocol:
as §1

A further assay has as its target T5, ELF3 (Homo sapiens, UniProt P78545 1-371).
T5 sequence: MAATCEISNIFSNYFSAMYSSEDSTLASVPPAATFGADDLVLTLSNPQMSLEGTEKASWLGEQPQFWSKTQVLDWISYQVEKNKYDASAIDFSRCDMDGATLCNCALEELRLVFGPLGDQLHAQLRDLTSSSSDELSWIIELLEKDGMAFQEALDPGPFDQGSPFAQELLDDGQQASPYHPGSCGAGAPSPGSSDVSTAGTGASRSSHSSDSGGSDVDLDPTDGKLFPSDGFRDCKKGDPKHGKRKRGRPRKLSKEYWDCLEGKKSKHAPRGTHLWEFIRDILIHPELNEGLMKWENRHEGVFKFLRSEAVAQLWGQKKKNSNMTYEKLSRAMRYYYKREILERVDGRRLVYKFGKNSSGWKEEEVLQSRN
The following applies: protein: recombinant; tags: N-terminal GST; dsDNA, one strand shown. The method, boiled down: as §1

The target in a further assay is CRX (Homo sapiens, UniProt O43186 1-299). The following applies: protein: recombinant; tags: N-terminal GST; dsDNA, one strand shown. A digest of the protocol: as §1
The target in the next assay is ETV1 (Homo sapiens, UniProt P50549 1-477). The following applies: protein: recombinant; tags: N-terminal GST; dsDNA, one strand shown. The method, boiled down: as §1
Another assay concerns the target T6, ERF (Homo sapiens, UniProt P50548 1-548).
T6 sequence: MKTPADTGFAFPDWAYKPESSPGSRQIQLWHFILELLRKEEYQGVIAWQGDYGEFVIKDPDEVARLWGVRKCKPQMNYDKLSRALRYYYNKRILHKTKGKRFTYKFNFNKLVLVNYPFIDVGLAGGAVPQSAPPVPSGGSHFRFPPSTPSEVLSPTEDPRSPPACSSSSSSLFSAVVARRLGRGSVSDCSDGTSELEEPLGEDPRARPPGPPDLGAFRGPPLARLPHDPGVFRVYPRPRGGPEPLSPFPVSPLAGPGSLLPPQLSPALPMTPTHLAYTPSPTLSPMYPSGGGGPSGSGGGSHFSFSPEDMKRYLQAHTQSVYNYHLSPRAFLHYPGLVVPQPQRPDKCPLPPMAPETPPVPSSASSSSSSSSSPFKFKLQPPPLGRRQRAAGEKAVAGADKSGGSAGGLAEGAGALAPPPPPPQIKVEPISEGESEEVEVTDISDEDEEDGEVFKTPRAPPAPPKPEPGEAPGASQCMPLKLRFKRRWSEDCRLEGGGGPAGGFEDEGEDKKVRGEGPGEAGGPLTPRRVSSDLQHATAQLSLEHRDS
The following applies: protein: recombinant; tags: N-terminal GST; dsDNA, one strand shown. A digest of the protocol: as §1

The target in another assay is T7, ETV3L (Homo sapiens, UniProt Q6ZN32 1-361).
T7 sequence: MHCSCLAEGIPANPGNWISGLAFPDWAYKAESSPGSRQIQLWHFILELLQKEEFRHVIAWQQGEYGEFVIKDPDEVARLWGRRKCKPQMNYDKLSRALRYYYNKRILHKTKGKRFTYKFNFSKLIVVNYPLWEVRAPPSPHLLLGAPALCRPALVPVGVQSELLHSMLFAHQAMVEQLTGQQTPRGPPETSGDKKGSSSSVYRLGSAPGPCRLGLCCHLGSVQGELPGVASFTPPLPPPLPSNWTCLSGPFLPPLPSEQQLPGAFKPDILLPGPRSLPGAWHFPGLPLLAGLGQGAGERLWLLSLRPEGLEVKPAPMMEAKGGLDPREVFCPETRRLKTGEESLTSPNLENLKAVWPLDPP
The following applies: protein: recombinant; tags: N-terminal GST; dsDNA, one strand shown. The method, boiled down:
as §1

For the next assay, the target named is T8, ETS2 (Homo sapiens, UniProt P15036 1-469).
T8 sequence: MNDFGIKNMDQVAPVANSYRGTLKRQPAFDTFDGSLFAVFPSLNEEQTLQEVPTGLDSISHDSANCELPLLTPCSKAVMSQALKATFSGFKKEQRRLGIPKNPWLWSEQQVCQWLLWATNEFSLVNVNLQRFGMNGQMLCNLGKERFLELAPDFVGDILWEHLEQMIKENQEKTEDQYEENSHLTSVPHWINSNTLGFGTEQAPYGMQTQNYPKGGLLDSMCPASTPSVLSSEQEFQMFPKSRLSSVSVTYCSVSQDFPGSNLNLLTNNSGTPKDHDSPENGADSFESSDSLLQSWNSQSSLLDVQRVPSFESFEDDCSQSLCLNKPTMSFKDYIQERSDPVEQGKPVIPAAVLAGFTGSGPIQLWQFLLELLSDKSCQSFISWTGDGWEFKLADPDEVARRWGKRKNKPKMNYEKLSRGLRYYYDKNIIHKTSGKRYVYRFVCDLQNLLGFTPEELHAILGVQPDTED
The following applies: protein: recombinant; tags: N-terminal GST; dsDNA, one strand shown. The method, boiled down:
as §1

Another assay concerns the target T9, SPDEF (Homo sapiens, UniProt O95238 1-335).
T9 sequence: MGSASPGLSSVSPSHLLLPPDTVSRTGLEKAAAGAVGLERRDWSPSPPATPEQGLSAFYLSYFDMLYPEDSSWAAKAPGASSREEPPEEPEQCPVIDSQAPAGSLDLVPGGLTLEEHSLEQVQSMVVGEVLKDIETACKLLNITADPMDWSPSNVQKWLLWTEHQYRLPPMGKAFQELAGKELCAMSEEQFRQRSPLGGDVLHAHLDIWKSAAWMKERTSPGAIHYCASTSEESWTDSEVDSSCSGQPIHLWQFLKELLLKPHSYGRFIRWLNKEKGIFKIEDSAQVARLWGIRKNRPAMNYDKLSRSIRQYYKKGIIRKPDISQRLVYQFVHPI
The following applies: protein: recombinant; tags: N-terminal GST; dsDNA, one strand shown. The method, boiled down:
as §1

The next assay has as its target T10, ETV7 (Homo sapiens, UniProt Q9Y603 1-341).
T10 sequence: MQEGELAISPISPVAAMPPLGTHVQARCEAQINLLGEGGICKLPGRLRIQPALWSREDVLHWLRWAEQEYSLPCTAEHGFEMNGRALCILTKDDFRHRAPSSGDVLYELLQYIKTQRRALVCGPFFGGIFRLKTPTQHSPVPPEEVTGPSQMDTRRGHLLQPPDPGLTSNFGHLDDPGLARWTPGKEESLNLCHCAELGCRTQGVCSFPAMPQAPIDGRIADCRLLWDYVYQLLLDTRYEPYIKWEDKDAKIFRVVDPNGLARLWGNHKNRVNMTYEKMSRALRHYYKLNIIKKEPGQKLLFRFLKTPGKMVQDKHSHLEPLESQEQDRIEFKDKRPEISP
The following applies: protein: recombinant; tags: N-terminal GST; dsDNA, one strand shown. The method, boiled down: as §1

For the next assay, the target named is T11, ELF5 (Homo sapiens, UniProt Q9UKW6-2 1-255).
T11 sequence: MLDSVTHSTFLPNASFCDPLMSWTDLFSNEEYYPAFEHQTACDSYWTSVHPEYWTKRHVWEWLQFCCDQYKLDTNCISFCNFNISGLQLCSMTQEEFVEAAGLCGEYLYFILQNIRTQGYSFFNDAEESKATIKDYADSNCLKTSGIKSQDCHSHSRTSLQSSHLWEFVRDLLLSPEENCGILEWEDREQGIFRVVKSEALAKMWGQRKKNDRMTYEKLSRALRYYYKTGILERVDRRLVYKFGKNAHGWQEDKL
The following applies: protein: recombinant; tags: N-terminal GST; dsDNA, one strand shown. A digest of the protocol: as §1

For another assay, the target named is T12, ETV3 (Homo sapiens, UniProt P41162-2 1-143).
T12 sequence: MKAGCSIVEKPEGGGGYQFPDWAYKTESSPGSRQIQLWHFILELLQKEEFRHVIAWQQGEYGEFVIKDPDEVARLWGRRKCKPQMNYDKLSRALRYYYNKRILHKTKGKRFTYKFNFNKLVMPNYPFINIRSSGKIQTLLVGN
The following applies: protein: recombinant; tags: N-terminal GST; dsDNA, one strand shown. A digest of the protocol:
as §1

For a further assay, the target named is ETV6 (Homo sapiens, UniProt P41212 1-452). The following applies: protein: recombinant; tags: N-terminal GST; dsDNA, one strand shown. A digest of the protocol: as §1
Sequence of ETV6 (P41212 whole entry): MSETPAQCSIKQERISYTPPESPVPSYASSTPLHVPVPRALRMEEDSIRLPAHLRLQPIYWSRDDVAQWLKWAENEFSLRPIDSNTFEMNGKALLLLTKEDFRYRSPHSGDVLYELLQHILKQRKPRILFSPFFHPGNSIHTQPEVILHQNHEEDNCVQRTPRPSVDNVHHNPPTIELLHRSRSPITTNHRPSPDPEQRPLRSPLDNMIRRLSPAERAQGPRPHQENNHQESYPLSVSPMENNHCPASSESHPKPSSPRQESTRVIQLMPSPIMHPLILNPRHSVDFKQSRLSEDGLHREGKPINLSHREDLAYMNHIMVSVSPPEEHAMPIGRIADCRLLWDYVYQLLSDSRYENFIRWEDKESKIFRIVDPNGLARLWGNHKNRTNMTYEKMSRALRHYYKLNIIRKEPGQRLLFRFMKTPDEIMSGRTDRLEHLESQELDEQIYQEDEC

Sequence of ELF4 (Q99607 whole entry): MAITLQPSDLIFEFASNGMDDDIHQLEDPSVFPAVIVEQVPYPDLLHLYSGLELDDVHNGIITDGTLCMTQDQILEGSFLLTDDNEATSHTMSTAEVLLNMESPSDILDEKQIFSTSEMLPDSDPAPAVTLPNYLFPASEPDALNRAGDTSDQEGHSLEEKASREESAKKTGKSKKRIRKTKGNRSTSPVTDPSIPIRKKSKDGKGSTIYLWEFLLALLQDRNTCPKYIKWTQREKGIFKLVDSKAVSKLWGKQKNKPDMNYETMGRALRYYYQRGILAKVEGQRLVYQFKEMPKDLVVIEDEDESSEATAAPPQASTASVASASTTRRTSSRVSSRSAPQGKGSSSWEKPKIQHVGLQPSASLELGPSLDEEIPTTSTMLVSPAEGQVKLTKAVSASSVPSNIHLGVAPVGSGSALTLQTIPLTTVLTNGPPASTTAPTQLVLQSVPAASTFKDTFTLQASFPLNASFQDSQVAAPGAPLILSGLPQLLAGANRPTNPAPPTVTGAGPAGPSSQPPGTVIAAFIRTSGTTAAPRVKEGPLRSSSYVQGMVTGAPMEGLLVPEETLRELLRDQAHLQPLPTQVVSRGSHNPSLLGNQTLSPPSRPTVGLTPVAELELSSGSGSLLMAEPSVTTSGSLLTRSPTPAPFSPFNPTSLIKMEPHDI
Sequence of ETV5 (P41161 whole entry): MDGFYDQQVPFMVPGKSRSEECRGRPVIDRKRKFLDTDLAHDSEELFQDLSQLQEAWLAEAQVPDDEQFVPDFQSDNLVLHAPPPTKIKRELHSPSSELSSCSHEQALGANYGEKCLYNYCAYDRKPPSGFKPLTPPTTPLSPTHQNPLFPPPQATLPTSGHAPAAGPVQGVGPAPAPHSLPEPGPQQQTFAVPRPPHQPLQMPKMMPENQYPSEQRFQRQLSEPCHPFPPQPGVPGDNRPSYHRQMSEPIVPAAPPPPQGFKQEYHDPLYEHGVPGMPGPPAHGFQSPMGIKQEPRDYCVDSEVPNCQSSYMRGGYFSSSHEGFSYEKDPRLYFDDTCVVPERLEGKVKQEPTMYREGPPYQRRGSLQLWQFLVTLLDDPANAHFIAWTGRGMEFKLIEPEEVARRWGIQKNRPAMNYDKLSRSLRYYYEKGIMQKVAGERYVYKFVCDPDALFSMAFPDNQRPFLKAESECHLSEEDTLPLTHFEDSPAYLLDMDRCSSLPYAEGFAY
Sequence of CRX (O43186 whole entry): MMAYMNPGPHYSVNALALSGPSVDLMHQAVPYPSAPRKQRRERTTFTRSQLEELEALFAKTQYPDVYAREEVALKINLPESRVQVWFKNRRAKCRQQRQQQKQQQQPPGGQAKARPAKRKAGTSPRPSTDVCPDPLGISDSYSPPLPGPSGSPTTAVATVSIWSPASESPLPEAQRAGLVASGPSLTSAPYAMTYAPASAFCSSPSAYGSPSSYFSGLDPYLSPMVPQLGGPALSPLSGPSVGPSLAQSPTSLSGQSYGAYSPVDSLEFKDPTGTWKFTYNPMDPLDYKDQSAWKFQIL
Sequence of HSF1 (Q00613 whole entry): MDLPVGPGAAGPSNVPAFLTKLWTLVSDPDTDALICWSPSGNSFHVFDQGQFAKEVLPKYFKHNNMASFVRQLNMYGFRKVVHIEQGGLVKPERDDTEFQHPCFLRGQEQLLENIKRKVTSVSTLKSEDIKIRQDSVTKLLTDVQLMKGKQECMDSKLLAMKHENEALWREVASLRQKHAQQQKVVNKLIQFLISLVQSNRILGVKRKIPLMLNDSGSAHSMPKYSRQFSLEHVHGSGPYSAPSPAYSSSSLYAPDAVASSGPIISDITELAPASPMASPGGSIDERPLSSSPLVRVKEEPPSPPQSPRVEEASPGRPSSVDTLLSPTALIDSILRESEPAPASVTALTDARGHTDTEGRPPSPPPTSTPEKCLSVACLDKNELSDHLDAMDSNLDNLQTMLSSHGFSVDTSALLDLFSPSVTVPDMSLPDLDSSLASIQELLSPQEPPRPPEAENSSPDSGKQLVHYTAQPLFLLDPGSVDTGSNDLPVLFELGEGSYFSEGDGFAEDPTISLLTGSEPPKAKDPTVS
Sequence of ETV1 (P50549 whole entry): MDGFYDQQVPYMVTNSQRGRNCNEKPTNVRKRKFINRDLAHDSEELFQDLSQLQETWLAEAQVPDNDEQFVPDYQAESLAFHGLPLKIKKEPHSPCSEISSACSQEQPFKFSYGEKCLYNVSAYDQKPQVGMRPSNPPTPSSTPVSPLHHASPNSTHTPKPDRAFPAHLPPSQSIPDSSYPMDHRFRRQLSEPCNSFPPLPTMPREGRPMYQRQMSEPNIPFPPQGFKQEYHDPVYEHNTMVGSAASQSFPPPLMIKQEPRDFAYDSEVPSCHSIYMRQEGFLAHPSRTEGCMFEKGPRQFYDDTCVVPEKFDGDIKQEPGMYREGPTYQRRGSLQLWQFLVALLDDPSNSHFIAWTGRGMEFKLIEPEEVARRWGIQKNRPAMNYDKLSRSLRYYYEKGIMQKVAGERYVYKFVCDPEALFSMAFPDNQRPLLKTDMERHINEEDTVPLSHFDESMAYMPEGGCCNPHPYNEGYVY

As for TAGCCT, the binding signal is 1.26 fold enrichment (6-mer frequency, TF over GST control) with FEV; 1.22 fold enrichment (6-mer frequency, TF over GST control) in the assay with ETV5; 1.43 fold enrichment (6-mer frequency, TF over GST control) with HSF1; 1.17 fold enrichment (6-mer frequency, TF over GST control) in the assay with SPIC; 1.24 fold enrichment (6-mer frequency, TF over GST control) in the assay with ELF4; 1.18 fold enrichment (6-mer frequency, TF over GST control) with ELK4. The binding signal was 1.22 fold enrichment (6-mer frequency, TF over GST control) with ETV2; 1.27 fold enrichment (6-mer frequency, TF over GST control) with ELF3; 1.53 fold enrichment (6-mer frequency, TF over GST control) in the assay with CRX; 1.26 fold enrichment (6-mer frequency, TF over GST control) with ETV1; 1.28 fold enrichment (6-mer frequency, TF over GST control) in the assay with ERF; 1.31 fold enrichment (6-mer frequency, TF over GST control) in the assay with ETV3L. The binding signal in the assay with ETS2 is 1.25 fold enrichment (6-mer frequency, TF over GST control); with SPDEF, 1.07 fold enrichment (6-mer frequency, TF over GST control); in the assay with ETV7, 1.2 fold enrichment (6-mer frequency, TF over GST control); with ELF5 it was 1.17 fold enrichment (6-mer frequency, TF over GST control); with ETV3, 1.32 fold enrichment (6-mer frequency, TF over GST control); with ETV6, 1.04 fold enrichment (6-mer frequency, TF over GST control).

Source of the values: paper PMC7862700, “An all-to-all approach to the identification of sequence-specific readers for epigenetic DNA modifications on cytosine”.
